This is an account of results in PubChem BioAssay (NCATS).

Inconclusive results are not listed. Where a call stands in place of a potency, no number is given. Active and inactive are the calls of the source. Calls follow the shape of the dose curve; as a rule, active = well fitted inhibition curve with a large enough effect; inconclusive = small, poorly fitted or top-dose-only effect; inactive = flat fitted curve, though single readings scatter.
Potency is read from the fitted curve at half-maximal effect.

The test is described as follows: P-glycoprotein substrates identified in KB-8-5-11 adenocarcinoma cell line, qHTS therapeutic library screen (AID 1346987). Also: nearly all actives have a fitted effect of over 65% in size. The settings on record: KB-8-5-11 (P-gp overexpressing) viability, CellTiter-Glo, 72 h; series mostly up to 44.5 µM. The gist of the method: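 Human cervical adenocarcinoma KB-8-5-11 cells, selected in colchicine to over-express P-gp and assayed without it, were exposed for 72 h to titrated compounds. An ATP-based luminescent viability signal gave AC50.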
A general note: qHTS replaces the single test concentration by a dilution series.
With `COC(=O)C1=CO[C@@H](O[C@@H]2O[C@H](CO)[C@@H](O)[C@H](O)[C@H]2O)[C@@H]2[C@@H](C(=O)OC)[C@@H](O)C(O)[C@H]12` (stereo partly specified), the Potency result is “inactive”.

As for `CC(C)CC1(C(=O)OCc2ccc(O[C@@H]3O[C@H](CO)[C@@H](O)[C@H](O)[C@H]3O)cc2)CC(=O)OC(C(=O)O)CC(=O)OCC2OC(O1)C(OC(=O)/C=C/c1ccc(O)cc1)C(O)C2O` (stereo partly specified), the outcome is “inactive [at 9.29 µM]”.

Consider `CCOc1c2c(c(OCC)c3ccccc13)C(=O)N(c1ccc(CC(=O)NS(=O)(=O)c3ccccc3)cc1)C2`, for which the Potency result was “inactive”.

Regarding `C=CCc1ccc(O[C@@H]2O[C@H](CO[C@@H]3O[C@@H](C)[C@H](O)[C@@H](O)[C@H]3O)[C@@H](O)[C@H](O)[C@H]2O)cc1`, the Potency result is “inactive”.

Take `CC1CCC2C(C)(C)C(O)CCC2(C)C12Cc1c(O)cc3c(c1O2)CN=C3N` (stereo unspecified): the Potency entry was “inactive”.

As to `CCCC1=CC2=C(CO1)C(=O)C(C)(OC(=O)c1c(C)cc(OC)cc1O)C(O)C2` (stereo unspecified), the Potency entry is “inactive”.

Take `C[C@H]1[C@H](C)CC[C@]2(C(=O)O[C@@H]3O[C@H](CO)[C@@H](O)[C@H](O)[C@H]3O)CC[C@]3(C(=O)O)C(=CCC4[C@@]5(C)CC[C@H](O[C@@H]6O[C@H](CO)[C@@H](O)[C@H](O)[C@H]6O)C(C)(C)C5CC[C@]43C)[C@H]12` (stereo partly specified): the outcome was “inactive [at 9.29 µM]”.

`CC(C)(C)NCc1cc(Nc2ccnc3cc(Cl)ccc23)c2c(c1O)CCCC2`: the activity change, negative = cytotoxicity is 0.372% [at 0.354 µM] (inactive).

In the case of `O=C(O)CCc1cc2ccoc2cc1O[C@@H]1O[C@H](CO[C@@H]2OC[C@](O)(CO)[C@H]2O)[C@@H](O)[C@H](O)[C@H]1O`, the Potency result was “inactive”.

With `C=CCc1ccc(O[C@@H]2O[C@H](CO[C@@H]3O[C@H](CO)[C@@H](O)[C@H](O)[C@H]3O)[C@@H](O)[C@H](O)[C@H]2O)c(O)c1`, the Potency result is “inactive”.

With `O=C(/C=C/c1ccc(O)cc1)OC[C@H]1O[C@@H](OC(=O)/C=C/c2ccccc2)[C@H](O)[C@@H](O)[C@@H]1O`, the Potency result was “inactive”.

For the molecule `C=C1CCC2(OC1)OC1CC3C4CC=C5CC(O)CC(O[C@@H]6OC[C@@H](O)[C@H](O)[C@H]6O)C5(C)C4CCC3(C)C1(O)C2C` (stereo partly specified), the Potency result was “inactive”.

Consider `OC[C@H]1O[C@@H](Oc2cc(O)cc(-c3cc4ccc(O)cc4o3)c2)[C@H](O)[C@@H](O)[C@@H]1O`, for which the Potency result is “inactive”.

For the molecule `COc1c2c(c(C)c3c1C(=O)OC3)OC1(C)CC(O)C3(O)C(C)(C)OC(=O)CCC3(C)C1C2` (stereo unspecified), the Potency entry is “inactive”.

For the molecule `CC1CCC2C(C(=O)O)=CC3CC(C)(C)CC132` (stereo unspecified), the Potency result is “inactive”.

For `CC12CC34C=CC(=O)C(C)(CCC(=O)O)C3C(CC1C4)O2` (stereo unspecified), the Potency entry was “inactive”.

`CC1CCC2(C)C(CC(O)C(O)C23CO3)C1(C)CCC1=CC(O)OC1=O` (stereo unspecified): the Potency entry was “inactive”.

With `COC(=O)C12C(=O)C(C)=C(O)C1(C)C(C)=CC1C34CCC(OC3=O)C(C)(C)C4CCC12C` (stereo unspecified), the Potency entry is “inactive”.

For the molecule `C[C@@H]1C(=O)O[C@H]2CC34[C@H]5C[C@@H](C(C)(C)C)C36[C@@H](OC(=O)[C@@H]6O)OC4(C(=O)O5)[C@]21O` (stereo partly specified), the Potency result was “inactive”.

As to `CC(C)C(=O)c1cn(CC(=O)COc2ccc(Oc3ccccc3)cc2)c2ccc(C(=O)O)cc12`, the Potency entry is “inactive”.

As for `CC1(C)O[C@]23C[C@H]1C[C@H](OC(=O)c1ccoc1)[C@]2(C)[C@@H](OC(=O)c1ccoc1)CCC3(C)O` (stereo partly specified), the Potency entry is “inactive”.

With `COC(=O)[C@]12C(=O)C(C)=C(O)[C@@]1(C)C(C)=CC1[C@@]34CC[C@@H](OC(C)=O)C(C)(C)C3[C@H](C[C@]12C)OC4=O` (stereo partly specified), the Potency result is “inactive”.

In the case of `CN(C)C/C=C/C(=O)Nc1ccc(C(=O)Nc2cccc(Nc3ncc(Cl)c(-c4c[nH]c5ccccc45)n3)c2)cc1`, the Potency was 5.17 µM (active).

`O=C(O)c1n[nH]c2c1C[C@H]1C[C@@H]21`: the Potency entry was “inactive”.

`O=C(O[C@H]1[C@@H]2C=CO[C@@H](O[C@@H]3O[C@H](CO)[C@@H](O)[C@H](O)[C@H]3O)[C@@H]2[C@@]2(CO)O[C@@H]12)c1ccc(O)c(O)c1`: the Potency entry was “inactive”.

Turning to `C=C(C(=O)O)C1CCC(C)C2CCC(=O)OC2(C)C1` (stereo unspecified), the Potency result is “inactive”.
